Source: the supplement of paper PMC9135407
Structures can show the parent of a compound that is named as a salt.

System: primary human hepatic stellate cells (donor 1)
Assay: PSMB2 reference mRNA level vs DMSO (fold); higher = more PSMB2 expression
Conditions: 48 h
Protocol: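 Secondary qRT-PCR screen in primary human HSCs (donor 1), 384-well plates, with compounds dispensed in quadruplicate and incubated for 48 h. Cells-to-CT lysates were used for multiplexed TaqMan qPCR of ACTA2 or COL1A1 with PSMB2 as reference. Fold changes versus DMSO come from a linear model (Ct_gene ~ Ct_PSMB2 + plate + chemical). A hit is defined as COL1A1 and ACTA2 FC <0.5 (FDR <0.05) with PSMB2 between 0.2 and 2.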

With COc1ccc2[nH]cc(C3=CCNCC3)c2c1 (33.3333 µM) as the compound, how does the “PSMB2 reference mRNA level” value read?
The value was 1.01.

How did the “PSMB2 reference mRNA level” value turn out when C[C@@H]1O[C@@H](O[C@H]2C[C@@H](O)[C@]3(CO)[C@H]4[C@H](O)C[C@]5(C)[C@@H](C6=CC(=O)OC6)CC[C@]5(O)[C@@H]4CC[C@]3(O)C2)[C@H](O)[C@H](O)[C@H]1O [Ouabain] (33.3333 µM) was run?
The value was 1.24.

For O=[N+]([O-])/C=C/c1ccc2c(c1)OCO2 (3.7 µM), which “PSMB2 reference mRNA level” value is on record?
Its value is 1.

With CN1[C@@H]2CC[C@H]1C[C@@H](OC(c1ccc(F)cc1)c1ccc(F)cc1)C2 [3 α-Bis-(4-fluorophenyl) methoxytropane hydrochloride] (33.3333 µM) as the compound, how does the “PSMB2 reference mRNA level” value read?
Its value is 0.247.

For CCCCCCCCCCCCCC(=O)O[C@@H]1[C@@H](C)[C@@]2(O)[C@@H](C=C(CO)C[C@]3(O)C(=O)C(C)=C[C@@H]23)[C@@H]2C(C)(C)[C@]12OC(C)=O [Phorbol 12-myristate 13-acetate] (27.0333 µM), which “PSMB2 reference mRNA level” value is on record?
The value was 0.829.

For CO[C@H]1CC[C@@H](O[C@H]2C[C@H]([C@]3(C)CC[C@]4(C[C@H](O)[C@@H](C)[C@@H]([C@@H](C)/C=C(\C)C(=O)[C@H](C)C[C@H](C)C(=O)O)O4)O3)O[C@]3(O[C@@H]([C@H]4O[C@@](O)(CO)[C@H](C)C[C@@H]4C)C[C@@H]3C)[C@@H]2C)O[C@@H]1C [Nanchangmycin] (11.1 µM), which “PSMB2 reference mRNA level” value is on record?
The value was 0.936.

For CC1=C(CC/C(C)=C/CCC2=CC[C@H](C3=CC(=O)O[C@H]3O)O[C@H]2O)C(C)(C)CCC1 [Manoalide] (40 µM), which “PSMB2 reference mRNA level” value is on record?
Its value is 1.84.

With CC(C(=O)OC1CC2CCC(C1)N2C)c1ccc(Br)cc1 (centres undefined) [PG-9 maleate] (33.3333 µM) as the compound, how does the “PSMB2 reference mRNA level” value read?
The value was 1.01.

For COc1ccc2c(c[n+](C)c3c4cc5c(cc4ccc23)OCO5)c1OC (6.66667 µM), which “PSMB2 reference mRNA level” value is on record?
Its value is 0.187.

With C[C@]12CC[C@H](O)C[C@H]1CC[C@@H]1[C@@H]2CC[C@]2(C)[C@@H](C3=CC(=O)OC3)CC[C@]12O [Digitoxigenin] (33.3333 µM) as the compound, how does the “PSMB2 reference mRNA level” value read?
Its value is 0.954.

How did the “PSMB2 reference mRNA level” value turn out when CCN(CC)CCO[C@H]1CC[C@@]2(C)C(=CC[C@@H]3[C@@H]2CC[C@]2(C)C(=O)CC[C@@H]32)C1 (33.3333 µM) was run?
Its value is 0.278.

With CN(C(=O)Cc1ccc(Cl)c(Cl)c1)[C@H](CN1CCCC1)c1ccccc1 [ICI-199,441 hydrochloride] (33.3333 µM) as the compound, how does the “PSMB2 reference mRNA level” value read?
The value was 0.128.

With CC[C@H]1CN2CCc3cc(OC)c(OC)cc3[C@@H]2C[C@@H]1C[C@H]1NCCc2cc(OC)c(OC)cc21 [Emetine] (12.0333 µM) as the compound, how does the “PSMB2 reference mRNA level” value read?
The value was 0.628.

For O=C1C2CCN(CC2)C1(CO)CO (90 µM), which “PSMB2 reference mRNA level” value is on record?
The value was 0.115.

How did the “PSMB2 reference mRNA level” value turn out when O=c1[nH]c2ccccc2n1C1CCN(CCCC(c2ccc(F)cc2)c2ccc(F)cc2)CC1 [Pimozide] (33.3333 µM) was run?
Its value is 0.0111.

Which “PSMB2 reference mRNA level” value does the source give for CC1=C(O)C(=O)C=C2C1=CC=C1[C@@]2(C)CC[C@@]2(C)[C@@H]3C[C@](C)(C(=O)O)CC[C@]3(C)CC[C@]12C [Celastrol] (3.33333 µM) here?
The value was 0.633.

How did the “PSMB2 reference mRNA level” value turn out when CC1=NCCc2c1[nH]c1cc(O)ccc21 [Harmalol hydrochloride dihydrate] (24.4333 µM) was run?
The value was 0.715.

Which “PSMB2 reference mRNA level” value does the source give for Fc1cc(F)c2c(c1)[C@H]1C=CC[C@H]1C(c1cccnc1)N2 (some centres undefined) [Golgicide A] (33.3333 µM) here?
The value was 0.431.

How did the “PSMB2 reference mRNA level” value turn out when C[C@H](N)Cn1ccc2cc(F)c(Cl)cc21 [Ro 60-0175 fumarate] (33.3333 µM) was run?
The value was 0.297.
